Test results as given in the supplement of paper PMC11732987, “Enantioselective OTUD7B fragment discovery through chemoproteomics screening and high-throughput optimisation” (Communications Chemistry, 2025).

Tests used:
Assay in all cases: log2 ratio of Biotin-Ahx-Ub-VS probe labelling (fragment/DMSO); higher = less target engagement (more negative = stronger competition), active = hit call of the paper (q ≤ 0.05, log2 ratio ≤ -1)
Settings in all cases: compound concentration: 200 uM; treatment time: 3 h
USP34 = USP34 (UniProt Q70CQ2)
Outline: (§1)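 The table lists average log2 ratios of fragment over vehicle, from an unpaired t-test on global-median-normalised Spectronaut label-free quantities. Proteins with ≥2 unique peptides were used. Samples were HEK293T lysate (495 µg) treated in triplicate with fragment at 200 µM or vehicle for 3 h, then with Biotin-Ahx-Ub-VS (0.5 µM final) for 1 h, with labelled DUBs NeutrAvidin-enriched and run by diaPASEF LC-MS/MS.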

USP36 = target: T1, USP36 (UniProt Q9P275)
T1 sequence (whole entry): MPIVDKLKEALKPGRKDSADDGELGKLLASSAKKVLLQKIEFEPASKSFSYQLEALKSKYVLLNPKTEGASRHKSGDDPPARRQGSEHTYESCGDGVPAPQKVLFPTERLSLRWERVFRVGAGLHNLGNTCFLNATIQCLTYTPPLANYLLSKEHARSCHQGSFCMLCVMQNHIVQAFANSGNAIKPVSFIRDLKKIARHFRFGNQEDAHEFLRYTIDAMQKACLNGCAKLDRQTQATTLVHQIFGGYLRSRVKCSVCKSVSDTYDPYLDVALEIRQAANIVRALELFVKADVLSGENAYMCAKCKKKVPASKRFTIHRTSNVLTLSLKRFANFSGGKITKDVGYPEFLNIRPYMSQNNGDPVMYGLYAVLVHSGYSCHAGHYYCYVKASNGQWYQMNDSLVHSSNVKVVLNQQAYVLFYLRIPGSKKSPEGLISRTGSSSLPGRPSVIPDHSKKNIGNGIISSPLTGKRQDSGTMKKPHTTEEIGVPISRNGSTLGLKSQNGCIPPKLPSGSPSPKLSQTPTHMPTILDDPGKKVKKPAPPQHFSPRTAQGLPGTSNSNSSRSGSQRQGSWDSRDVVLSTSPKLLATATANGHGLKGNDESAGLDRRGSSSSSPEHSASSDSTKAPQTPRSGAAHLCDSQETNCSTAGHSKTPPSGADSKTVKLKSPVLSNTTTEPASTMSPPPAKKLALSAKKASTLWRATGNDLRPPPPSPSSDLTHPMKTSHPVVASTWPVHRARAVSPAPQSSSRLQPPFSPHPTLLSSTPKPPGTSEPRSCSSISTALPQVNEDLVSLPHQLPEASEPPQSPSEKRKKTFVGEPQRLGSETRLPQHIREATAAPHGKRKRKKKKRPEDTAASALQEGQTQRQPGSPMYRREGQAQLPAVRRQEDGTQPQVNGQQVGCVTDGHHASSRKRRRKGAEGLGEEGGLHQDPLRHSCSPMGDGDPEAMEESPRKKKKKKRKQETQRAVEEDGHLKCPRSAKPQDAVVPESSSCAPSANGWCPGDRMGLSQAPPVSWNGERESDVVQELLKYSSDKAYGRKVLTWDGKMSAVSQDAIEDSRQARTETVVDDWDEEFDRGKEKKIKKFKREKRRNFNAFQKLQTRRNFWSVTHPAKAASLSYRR
Outline: as §1

USP38 = target: T2, USP38 (UniProt Q8NB14)
T2 sequence (whole entry): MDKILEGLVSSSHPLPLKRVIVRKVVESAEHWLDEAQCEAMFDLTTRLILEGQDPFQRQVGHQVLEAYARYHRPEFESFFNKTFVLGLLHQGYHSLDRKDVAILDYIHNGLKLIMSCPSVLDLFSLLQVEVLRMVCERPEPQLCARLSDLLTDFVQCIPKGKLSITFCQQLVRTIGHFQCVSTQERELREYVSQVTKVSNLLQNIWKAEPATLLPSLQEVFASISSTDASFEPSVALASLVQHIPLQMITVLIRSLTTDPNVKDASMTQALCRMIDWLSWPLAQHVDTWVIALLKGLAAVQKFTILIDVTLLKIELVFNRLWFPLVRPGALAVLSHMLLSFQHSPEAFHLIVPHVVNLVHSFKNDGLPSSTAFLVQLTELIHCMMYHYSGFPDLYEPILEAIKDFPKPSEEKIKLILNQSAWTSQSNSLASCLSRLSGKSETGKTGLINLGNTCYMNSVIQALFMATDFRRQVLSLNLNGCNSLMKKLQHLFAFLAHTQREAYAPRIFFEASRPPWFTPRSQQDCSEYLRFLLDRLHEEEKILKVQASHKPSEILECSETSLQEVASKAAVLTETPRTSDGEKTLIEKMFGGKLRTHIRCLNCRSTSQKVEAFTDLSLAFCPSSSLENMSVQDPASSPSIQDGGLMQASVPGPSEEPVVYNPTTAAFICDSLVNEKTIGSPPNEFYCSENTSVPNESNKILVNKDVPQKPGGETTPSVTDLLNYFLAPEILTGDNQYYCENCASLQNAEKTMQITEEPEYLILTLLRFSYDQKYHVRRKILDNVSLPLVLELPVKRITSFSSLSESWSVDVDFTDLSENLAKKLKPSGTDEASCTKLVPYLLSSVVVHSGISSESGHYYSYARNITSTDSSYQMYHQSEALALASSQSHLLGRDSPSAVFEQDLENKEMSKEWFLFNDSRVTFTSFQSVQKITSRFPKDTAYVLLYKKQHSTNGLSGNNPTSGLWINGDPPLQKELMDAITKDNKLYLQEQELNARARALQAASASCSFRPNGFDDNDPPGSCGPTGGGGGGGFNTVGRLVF
Outline: as §1

USP39 = target: T3, USP39 (UniProt Q53GS9)
T3 sequence (whole entry): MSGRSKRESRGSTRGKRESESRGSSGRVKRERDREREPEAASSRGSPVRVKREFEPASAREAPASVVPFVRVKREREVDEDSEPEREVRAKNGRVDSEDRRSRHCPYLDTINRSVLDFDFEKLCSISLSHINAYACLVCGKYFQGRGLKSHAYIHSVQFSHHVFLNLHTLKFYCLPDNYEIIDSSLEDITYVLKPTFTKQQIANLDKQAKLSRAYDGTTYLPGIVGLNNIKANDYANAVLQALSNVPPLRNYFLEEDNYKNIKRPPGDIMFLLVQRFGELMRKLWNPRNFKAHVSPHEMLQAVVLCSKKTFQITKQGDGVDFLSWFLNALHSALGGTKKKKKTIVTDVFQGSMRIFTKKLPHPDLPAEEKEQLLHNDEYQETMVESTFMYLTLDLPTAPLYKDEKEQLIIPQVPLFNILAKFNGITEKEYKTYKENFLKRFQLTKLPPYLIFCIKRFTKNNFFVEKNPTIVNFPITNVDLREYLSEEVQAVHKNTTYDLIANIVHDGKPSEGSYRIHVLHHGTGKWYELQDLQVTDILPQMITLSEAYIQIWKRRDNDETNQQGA
Outline: as §1

USP4 = target: T4, USP4 (UniProt Q13107)
T4 sequence (whole entry): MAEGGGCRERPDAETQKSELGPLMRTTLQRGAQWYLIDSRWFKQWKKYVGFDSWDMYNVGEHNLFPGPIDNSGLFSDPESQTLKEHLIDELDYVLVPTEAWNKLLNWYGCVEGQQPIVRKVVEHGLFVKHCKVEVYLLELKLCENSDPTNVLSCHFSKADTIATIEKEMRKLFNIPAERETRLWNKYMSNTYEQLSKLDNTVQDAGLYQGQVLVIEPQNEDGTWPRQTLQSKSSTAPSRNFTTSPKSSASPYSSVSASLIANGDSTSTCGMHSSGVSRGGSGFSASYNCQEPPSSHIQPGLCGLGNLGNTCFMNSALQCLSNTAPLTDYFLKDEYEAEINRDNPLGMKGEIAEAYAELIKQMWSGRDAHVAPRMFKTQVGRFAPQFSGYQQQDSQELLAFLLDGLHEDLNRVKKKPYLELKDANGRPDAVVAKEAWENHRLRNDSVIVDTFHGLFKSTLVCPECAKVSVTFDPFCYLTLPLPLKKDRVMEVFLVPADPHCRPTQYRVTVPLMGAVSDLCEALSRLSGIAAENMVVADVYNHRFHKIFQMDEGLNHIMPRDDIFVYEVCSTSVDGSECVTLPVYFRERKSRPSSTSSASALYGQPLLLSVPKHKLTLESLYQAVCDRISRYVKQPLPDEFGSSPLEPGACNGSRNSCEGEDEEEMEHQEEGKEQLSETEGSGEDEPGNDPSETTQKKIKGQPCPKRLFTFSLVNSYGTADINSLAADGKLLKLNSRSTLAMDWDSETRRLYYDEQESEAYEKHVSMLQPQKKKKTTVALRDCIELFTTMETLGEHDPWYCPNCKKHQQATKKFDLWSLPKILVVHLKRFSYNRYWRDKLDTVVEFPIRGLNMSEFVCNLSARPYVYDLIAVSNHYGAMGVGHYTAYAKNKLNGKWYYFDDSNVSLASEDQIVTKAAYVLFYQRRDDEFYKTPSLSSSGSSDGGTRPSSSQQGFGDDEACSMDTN
Outline: as §1

Measured: log2 ratio of Biotin-Ahx-Ub-VS probe labelling

USP34, sequence (Q70CQ2 whole entry, the tested form may be a part): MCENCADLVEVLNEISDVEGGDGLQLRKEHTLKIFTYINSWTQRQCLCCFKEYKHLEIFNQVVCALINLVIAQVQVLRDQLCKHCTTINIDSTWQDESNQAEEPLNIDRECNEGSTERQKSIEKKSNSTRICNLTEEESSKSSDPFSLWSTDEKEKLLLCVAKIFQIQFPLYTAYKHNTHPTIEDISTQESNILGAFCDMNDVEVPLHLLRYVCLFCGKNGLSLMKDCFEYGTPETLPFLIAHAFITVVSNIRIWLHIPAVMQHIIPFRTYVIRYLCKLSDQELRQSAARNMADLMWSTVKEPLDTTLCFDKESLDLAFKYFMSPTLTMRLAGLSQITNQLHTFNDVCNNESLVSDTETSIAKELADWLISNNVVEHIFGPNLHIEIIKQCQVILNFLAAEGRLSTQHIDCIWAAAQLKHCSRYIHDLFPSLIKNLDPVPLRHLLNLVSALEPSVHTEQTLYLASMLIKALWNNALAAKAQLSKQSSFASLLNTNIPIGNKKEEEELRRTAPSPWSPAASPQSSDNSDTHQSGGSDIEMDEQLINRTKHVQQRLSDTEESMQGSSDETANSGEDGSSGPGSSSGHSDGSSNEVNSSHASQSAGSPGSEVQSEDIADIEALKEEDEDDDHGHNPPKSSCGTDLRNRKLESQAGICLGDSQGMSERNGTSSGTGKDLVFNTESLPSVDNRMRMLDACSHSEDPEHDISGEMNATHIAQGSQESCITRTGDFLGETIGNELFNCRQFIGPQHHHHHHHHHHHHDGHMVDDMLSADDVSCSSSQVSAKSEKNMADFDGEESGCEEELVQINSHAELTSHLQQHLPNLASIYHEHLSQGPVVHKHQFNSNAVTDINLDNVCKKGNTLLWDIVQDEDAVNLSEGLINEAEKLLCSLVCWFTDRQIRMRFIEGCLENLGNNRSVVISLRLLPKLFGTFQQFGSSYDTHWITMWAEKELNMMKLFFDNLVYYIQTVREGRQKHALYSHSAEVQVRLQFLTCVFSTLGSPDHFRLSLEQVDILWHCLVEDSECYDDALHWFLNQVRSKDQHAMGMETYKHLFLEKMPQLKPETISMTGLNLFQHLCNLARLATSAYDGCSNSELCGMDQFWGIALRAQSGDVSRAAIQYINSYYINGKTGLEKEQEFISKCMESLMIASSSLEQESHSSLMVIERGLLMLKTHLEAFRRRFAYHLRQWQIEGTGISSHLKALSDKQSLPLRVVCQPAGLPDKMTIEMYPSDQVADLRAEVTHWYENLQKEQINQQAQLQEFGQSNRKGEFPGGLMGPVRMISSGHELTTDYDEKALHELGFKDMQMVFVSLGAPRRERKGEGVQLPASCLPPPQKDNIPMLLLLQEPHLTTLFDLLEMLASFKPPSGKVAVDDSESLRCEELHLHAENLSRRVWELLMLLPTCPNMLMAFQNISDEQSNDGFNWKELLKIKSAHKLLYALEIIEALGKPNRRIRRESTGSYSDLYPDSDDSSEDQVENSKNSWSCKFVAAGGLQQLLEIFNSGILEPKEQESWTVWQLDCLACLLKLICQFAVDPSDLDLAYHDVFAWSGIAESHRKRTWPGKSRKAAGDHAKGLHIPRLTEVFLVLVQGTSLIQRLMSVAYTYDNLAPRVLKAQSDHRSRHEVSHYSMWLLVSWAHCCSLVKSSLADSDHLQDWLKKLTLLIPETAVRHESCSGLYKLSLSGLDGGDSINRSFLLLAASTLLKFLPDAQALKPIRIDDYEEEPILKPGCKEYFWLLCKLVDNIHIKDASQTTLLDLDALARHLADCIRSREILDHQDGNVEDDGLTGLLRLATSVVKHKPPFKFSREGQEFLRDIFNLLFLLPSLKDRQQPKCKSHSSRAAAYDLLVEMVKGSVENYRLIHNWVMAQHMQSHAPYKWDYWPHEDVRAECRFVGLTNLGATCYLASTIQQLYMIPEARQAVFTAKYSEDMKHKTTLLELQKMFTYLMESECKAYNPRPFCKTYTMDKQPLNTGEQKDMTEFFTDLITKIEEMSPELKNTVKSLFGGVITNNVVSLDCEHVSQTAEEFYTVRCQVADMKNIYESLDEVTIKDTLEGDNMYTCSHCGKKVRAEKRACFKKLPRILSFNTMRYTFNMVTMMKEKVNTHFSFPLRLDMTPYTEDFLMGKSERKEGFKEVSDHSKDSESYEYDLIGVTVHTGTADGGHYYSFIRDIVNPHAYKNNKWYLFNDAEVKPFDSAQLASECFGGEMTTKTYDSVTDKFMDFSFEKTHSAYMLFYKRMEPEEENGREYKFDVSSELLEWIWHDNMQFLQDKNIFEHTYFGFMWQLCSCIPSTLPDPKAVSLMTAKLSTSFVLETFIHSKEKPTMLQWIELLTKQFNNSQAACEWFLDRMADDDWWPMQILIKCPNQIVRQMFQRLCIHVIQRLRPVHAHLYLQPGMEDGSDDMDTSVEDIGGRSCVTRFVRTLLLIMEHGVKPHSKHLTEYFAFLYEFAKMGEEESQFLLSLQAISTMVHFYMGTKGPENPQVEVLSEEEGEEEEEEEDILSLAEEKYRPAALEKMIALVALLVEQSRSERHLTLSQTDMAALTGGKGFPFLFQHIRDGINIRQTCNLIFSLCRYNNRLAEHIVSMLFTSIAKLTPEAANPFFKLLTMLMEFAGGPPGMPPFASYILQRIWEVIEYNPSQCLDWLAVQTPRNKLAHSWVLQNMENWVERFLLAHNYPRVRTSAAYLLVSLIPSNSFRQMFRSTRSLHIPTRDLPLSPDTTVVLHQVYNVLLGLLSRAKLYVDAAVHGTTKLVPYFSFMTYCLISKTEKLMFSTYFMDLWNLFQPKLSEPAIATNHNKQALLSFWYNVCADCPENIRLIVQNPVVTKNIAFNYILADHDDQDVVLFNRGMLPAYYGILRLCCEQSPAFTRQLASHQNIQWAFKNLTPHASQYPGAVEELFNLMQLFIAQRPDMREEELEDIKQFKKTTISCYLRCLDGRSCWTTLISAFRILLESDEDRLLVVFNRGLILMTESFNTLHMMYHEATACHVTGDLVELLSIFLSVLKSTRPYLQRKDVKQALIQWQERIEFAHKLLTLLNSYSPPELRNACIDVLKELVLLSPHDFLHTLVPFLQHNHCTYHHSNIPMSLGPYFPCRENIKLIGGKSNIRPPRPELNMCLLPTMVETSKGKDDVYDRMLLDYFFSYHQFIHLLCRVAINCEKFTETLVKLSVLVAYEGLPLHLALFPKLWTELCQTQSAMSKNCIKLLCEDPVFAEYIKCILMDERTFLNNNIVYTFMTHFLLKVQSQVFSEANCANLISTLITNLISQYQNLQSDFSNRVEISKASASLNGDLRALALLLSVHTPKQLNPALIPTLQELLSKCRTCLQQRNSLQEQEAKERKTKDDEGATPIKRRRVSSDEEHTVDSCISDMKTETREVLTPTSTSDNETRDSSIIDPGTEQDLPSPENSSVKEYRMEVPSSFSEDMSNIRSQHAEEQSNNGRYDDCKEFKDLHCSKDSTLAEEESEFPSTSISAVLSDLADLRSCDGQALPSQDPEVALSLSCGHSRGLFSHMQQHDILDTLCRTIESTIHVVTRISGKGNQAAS

O=C(CCl)N1CCc2ccccc2C(O)C1 (stereo not given)
inactive: USP34 -0.224 | USP36 -0.441 | USP38 -0.0535 | USP39 0.0381 | USP4 -0.274
